# Measured values reported in PubChem BioAssay (Tox21).
# Records with an inconclusive call do not appear. A call without a number means that no potency is given here. Unmarked numbers belong to inactive results. The source made the active and inactive calls. Calls come from the whole dose curve; as a rule, active = well fitted activation curve with a large enough effect in the repeat runs; inconclusive = weak or mixed curves; inactive = flat fitted curve, though single readings scatter.
# Test: A CellTox Green Cytotoxicity Assay to monitor cytotoxicity in HepG2 cells - 40 hour (AID 1224879); note: nearly all actives have a fitted effect of over 40% in size
# Conditions: CellTox Green fluorescence; series mostly up to 76.8 µM
# Source text: National Center for Advancing Translational Sciences [NCATS]
# NIH Chemical Genomics Center [NCGC]
# U.S. Environmental Protection Agency [EPA]
# National Institutes of Environmental Health Sciences [NIEHS]
# National Toxicology Program [NTP]
# Cell-based models are critical for drug discovery. Determining the natural cytotoxic effects resulting from test compounds is an essential research activity. A CellTox Green Cytotoxicity Assay to monitor cytotoxicity in real time of continues cell culture during 40 hours of the compound treatment was used to screen Tox21 10K library compounds in HepG2 cells. CellTox Green Cytotoxicity Assay is a nonlytic, homogeneous, biofluorescent method to measure cytotoxicity in cell culture after experimental manipulation. The assay system uses a proprietary asymmetric cyanine dye that is excluded from viable cells but preferentially stains the dead cell's DNA. […] Viable cells produce no appreciable increases in fluorescence. Therefore, the fluorescence signal produced by the binding interaction with dead cell DNA is proportional to cytotoxicity.
# The mixture of HepG2 cell suspension and reagents were dispensed at 600cells/6 ul/well in 1536-well tissue culture treated black solid bottom plates using a Multidrop dispenser. After the assay plates were incubated at a 37 C/5% CO2 incubator for 5 hours, 23 nL of compounds dissolved in DMSO, positive and negative controls was transferred to the assay plate by a pintool work station. The plates were incubated at 37 C for 40 hours. The fluorescence intensity were measured at 0h, 8h, 16h, 24h, 32h and 40h time points using ViewLux plate reader during compound treatment.
# Potency is the fitted concentration of half-maximal effect.
Compound,Potency,cytotoxicity increase
C1CCSC1,inactive,–
ClC(c1ccccc1)(c1ccccc1)c1ccccc1,inactive,–
CN(C)CCOc1ccc(/C(=C(/CCCl)c2ccccc2)c2ccccc2)cc1,32.5 µM (active),–
O=C(O)C[C@H](O)C[C@H](O)/C=C/c1c(C2CC2)nc2ccccc2c1-c1ccc(F)cc1,2.61 µM (active),–
CCc1c(C)cc(N)c(CC)c1N,inactive,–
O=C1OC(O)C(C(Cl)Cl)=C1Cl (stereo not given),35.7 µM (active),–
CC1(C)[C@H]2CC[C@]1(C)C(=O)C2,inactive,–
NCc1ccco1,inactive,–
CCN(CC)c1ccc(C=O)cc1,inactive,–
Nc1ccc(Cl)c([N+](=O)[O-])c1,inactive,–
CCN(CCC#N)c1ccc(N=Nc2ccc([N+](=O)[O-])cc2)cc1,inactive,–
CCCCNc1ccc(NCCCC)c2c1C(=O)c1ccccc1C2=O,–,-3.23% [at 15.8 µM]
c1ccc(C[P+](c2ccccc2)(c2ccccc2)c2ccccc2)cc1,19.5 µM (active),–
O=C1CCC(=O)N1,inactive,–
O=C(N[C@H](CO)[C@H](O)c1ccc([N+](=O)[O-])cc1)C(Cl)Cl,inactive,–
CCCCC/C=C\C=C\C(=O)OCC,36.1 µM (active),–
Nc1c(Br)cc([N+](=O)[O-])cc1Br,inactive,–
CC(O)(c1ccc(Cl)cc1)c1ccc(Cl)cc1,49 µM (active),–
Cc1ccc2nc(-c3ccc(N)cc3)sc2c1S(=O)(=O)O,inactive,–
Clc1cccc(Cl)n1,inactive,–

Compound,Potency,cytotoxicity increase
CCC(C)(C)c1ccc(CC(C)CN2C[C@@H](C)O[C@@H](C)C2)cc1 (stereo not given in full),23.9 µM (active),–
CCCC(=O)c1cc(O)c(O)cc1O,inactive,–
Oc1cccc2c(O)cccc12,inactive,–
Cc1cccc2c1ccc1ccccc12,inactive,–
CC(C)(c1ccc(Oc2ccc(N)cc2)cc1)c1ccc(Oc2ccc(N)cc2)cc1,inactive,–
NC(=O)c1ccccc1Cl,inactive,–
O=C1OCc2ccccc21,inactive,–
CN[C@H]1CC[C@@H](c2ccc(Cl)c(Cl)c2)c2ccc(S(N)(=O)=O)cc21,13.8 µM (active),–
CC/C(=C(/c1ccc(O)cc1)c1ccc(OCCN(C)C)cc1)c1ccccc1,12.9 µM (active),–
CCOC(=O)[C@H](C)O,inactive,–
CCC(=O)OC/C=C(\C)CCC=C(C)C,inactive,–
Nc1cccnc1N,inactive,–
CC(C=O)c1ccccc1 (stereo not given),inactive,–
CCn1c2ccccc2c2ccccc21,inactive,–
SC1CCCCC1,inactive,–
O=C(Nc1ccc([N+](=O)[O-])cc1)Nc1ccc([N+](=O)[O-])cc1 (tested in a mixture with another compound),21.3 µM (active),–
CC(=O)Nc1ccc(N=Nc2cc(C)ccc2O)cc1,inactive,–
C1=CCCC1,inactive,–
O=C1OC(=O)c2cc(-c3ccc4c(c3)C(=O)OC4=O)ccc21,inactive,–
NC(=O)C1CO1 (stereo not given),inactive,–
